{"source": "ChEMBL document CHEMBL3433997", "about": "“St. Jude Leishmania screening dataset” (2016)", "note": "Where “and” joins values, the source holds several entries; their conditions need not be identical. Equal entries are not always repeated.", "data": [{"target": "Solute carrier family 2, facilitated glucose transporter member 1 (Homo sapiens) (UniProt P11166)", "sequence (P11166 whole entry)": "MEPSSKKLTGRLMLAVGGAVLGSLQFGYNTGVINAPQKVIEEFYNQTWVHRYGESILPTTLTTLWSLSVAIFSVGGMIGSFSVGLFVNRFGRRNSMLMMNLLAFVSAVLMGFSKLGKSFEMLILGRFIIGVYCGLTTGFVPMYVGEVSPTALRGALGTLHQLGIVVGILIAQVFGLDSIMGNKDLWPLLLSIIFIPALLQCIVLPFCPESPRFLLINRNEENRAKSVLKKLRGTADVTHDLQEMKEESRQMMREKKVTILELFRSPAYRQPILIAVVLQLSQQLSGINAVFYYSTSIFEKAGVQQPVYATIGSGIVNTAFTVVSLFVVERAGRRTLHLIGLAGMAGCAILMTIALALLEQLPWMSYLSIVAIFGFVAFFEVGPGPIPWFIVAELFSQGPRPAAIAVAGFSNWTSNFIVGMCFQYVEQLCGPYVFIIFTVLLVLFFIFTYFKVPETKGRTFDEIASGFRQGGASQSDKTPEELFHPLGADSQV", "test": "ST_JUDE_LEISH: Cytotoxicity at 2uM final concentration against transgenic Leishmania Mexicana promastigotes LmGLUT1 that are glucose transport deficient and complemented with the human glucose transporter GLUT1. Activity is measured by DNA content using SYBR green in vitro", "assay_type": "functional", "values": [{"smiles": "O=C(NC1CCN(Cc2ccccc2)CC1)c1cccc(Nc2nc(-c3ccccc3)cs2)c1", "inhibition": "9.1%"}, {"smiles": "CC(CCON1C(N)=NC(N)=NC1(C)C)c1ccc(Cl)cc1", "note": "(stereo not given)", "inhibition": "21.4%"}, {"smiles": "Cc1cc(=NN=Cc2ccccn2)c2cc(C(F)(F)F)ccc2[nH]1", "inhibition": "-0.43%"}, {"smiles": "CCc1cccc(-n2c(=O)c3cccnc3n2CC(=O)NCc2ccccc2Cl)c1", "inhibition": "9.08%"}, {"smiles": "Cc1c(CNCCCNc2nc3cscc3[nH]2)sc(C(F)F)c1Br", "inhibition": "6.65%"}, {"smiles": "O=C(/C=C/c1ccc(Cl)c(Cl)c1)NCCCCCCN1CCCN(C(=O)Nc2ccc(Cl)c(Cl)c2)CC1", "inhibition": "2.36%"}, {"smiles": "CC(C)(C)c1cc(NC(=O)c2ccc(Cl)c([N+](=O)[O-])c2)cc(C(C)(C)C)c1", "inhibition": "6.54%"}, {"smiles": "COc1ccc(O)c(C(=O)c2cc(C(=O)NC3CCCCC3)c(=O)n(C3CCCCC3)c2)c1", "inhibition": "5.33%"}, {"smiles": "COc1ccc(C2c3ccccc3-c3nc(N)nc(N)c3C2C)cc1", "note": "(stereo not given)", "inhibition": "3.13%"}, {"smiles": "CC1CN(c2ccnc3ccc(Sc4ccc(Oc5ccccc5)cc4)cc23)CC(C)N1", "note": "(stereo not given)", "inhibition": "0.07%"}, {"smiles": "Cc1ccc2c(=O)n(C)c(=O)n(C)c2n1", "inhibition": "6.05%"}, {"smiles": "O=C1C(=Cc2cc(Cc3ccccc3)ccc2O)SC(=S)N1Cc1ccccc1", "inhibition": "8.42%"}, {"smiles": "COc1ccc(Nc2nc(NC3CCN(Cc4ccccc4)CC3)cc(-c3ccncc3)n2)cc1", "inhibition": "-0.03%"}, {"smiles": "Cc1nc2c(c(O)c1Cl)-c1ccc(Oc3cccc(C(F)(F)F)c3)cc1C2=O", "inhibition": "2.13% and 1.44%"}, {"smiles": "CN(C)CCOc1cc(O)c2c(c1)OC(C)(C)C=C2c1cccs1", "inhibition": "-0.97%"}, {"smiles": "COc1c(C2CCN(CCCCNC(=O)c3oc(-c4ccc(Cl)cc4)cc3CO)CC2)ccc2c1CCCC2", "inhibition": "1.58%"}, {"smiles": "O=C1COC2(CN1C1CCN(Cc3ccc(O)cc3Cl)C1)c1ccccc1-c1ccccc12", "note": "(stereo not given)", "inhibition": "2.42%"}, {"smiles": "CCc1cc(Cc2cnc(N)nc2N)cc(CC)c1OC", "inhibition": "2.48%"}, {"smiles": "N#Cc1cncc(-c2nc3c(N4CCC(N5CCCC5)CC4)cccc3n2CCNCc2ccccc2)c1", "inhibition": "0.91%"}, {"smiles": "Cc1cc(-c2ccc(CNCc3ccc(F)cc3)cc2)ccc1S(=O)(=O)NCCN1CCCC1", "inhibition": "66.4%"}, {"smiles": "CO/C(=C\\C=C\\c1cc2cc(Cl)c(Cl)cc2[nH]1)C(=O)NCCCN1CCN(c2cccc(OCC(=O)Nc3ccccc3)c2)CC1", "inhibition": "8.53%"}, {"smiles": "CN(CCCCCN1CCC(NC(=O)Nc2ccc(Oc3ccccc3)cc2)C1)C(=O)/C=C/c1ccc(Cl)c(Cl)c1", "note": "(stereo not given)", "inhibition": "0%"}, {"smiles": "CCn1ncc2c(N3CCCC3=O)cc(C(=O)N[C@@H](Cc3ccccc3)[C@H](O)CNC(C)(C)c3cccc(C(F)(F)F)c3)cc21", "inhibition": "-0.71%"}, {"smiles": "CC(C)N1CCN(C(=O)c2ccc(CNCCCN3CCN(c4cccc(Cl)c4Cl)CC3)o2)CC1", "inhibition": "-2.44%"}, {"smiles": "O=C(C=Cc1ccc(Cl)c(Cl)c1)NCCCCCN1CCC(CCNC(=O)c2cccc3ccccc23)CC1", "inhibition": "4.11%"}, {"smiles": "COc1ccc(-n2ccnc2SCC(=O)Nc2cc(C)ccc2C)c(OC)c1", "inhibition": "0.44%"}, {"smiles": "CC1(C)NC(N)=NC(=N)N1OCCOc1ccc(Cc2ccccc2)cc1", "inhibition": "1.41%"}, {"smiles": "CC(C)(O)CC(C)(C)c1cc(Cl)ccc1O", "inhibition": "6.46%"}, {"smiles": "CCCCCNc1nc(Nc2ccccc2C)nc2ccccc12", "inhibition": "29.1%"}, {"smiles": "CC(=O)Nc1cccc(C(=O)Nc2cccc(-c3ccc(-c4nc5cccc(C)c5[nH]4)s3)c2)c1", "inhibition": "3.54%"}, {"smiles": "COc1ccc2ncc(F)c([C@H](O)CN3CCC(NCc4ccc5c(c4)OCCO5)CC3)c2c1", "inhibition": "4.19%"}, {"smiles": "CCCCCN1C(=O)C(c2ccccc2)(c2ccccc2)N=C1N", "inhibition": "4.32%"}, {"smiles": "CS(=O)(=O)NCCCNCc1cccc(-c2ccc(-c3nc4ccccc4[nH]3)s2)c1", "inhibition": "12.1%"}, {"smiles": "COc1ccc(NC(=O)[C@H](CC(C)C)Nc2cc(C)nc(NCC3CCCCC3)n2)cc1", "inhibition": "3.07%"}, {"smiles": "Cc1cc(C=C2SC(=Nc3ccccc3)N(C3CCCC3)C2=O)c(C)n1-c1ccc(Cl)cc1", "inhibition": "0.96%"}, {"smiles": "COc1cc2c(cc1CCNCCCCNCCc1cc3c(cc1OC)CCCC3)CCCC2", "inhibition": "99.4%"}, {"smiles": "O=C(Nc1ccc(Cn2nc(Cl)c(N3CCNCC3)cc2=O)cc1)Nc1ccc(-c2ccccc2)cc1", "inhibition": "14%"}, {"smiles": "O=C(/C=C/c1c[nH]c2ccccc12)NCCCCCN1CCC(c2c[nH]c3ccccc23)CC1", "inhibition": "3%"}, {"smiles": "Cc1cccc2nc(-c3ccc(-c4cccc(CNCC5CCCO5)c4)s3)[nH]c12", "note": "(stereo not given)", "inhibition": "13%"}, {"smiles": "COc1cc2nc(N(C)C)nc(Nc3ccc(OCc4ccccc4)cc3)c2cc1OC", "inhibition": "0.24%"}]}, {"target": "Hexose transporter 1 (Plasmodium falciparum) (UniProt O97467)", "test": "ST_JUDE_LEISH: Cytotoxicity at 2uM final concentration against transgenic Leishmania Mexicana promastigotes LmPfHT that are glucose transport deficient and complemented with the Plasmodium falciparum hexose transporter. Activity is measured by DNA content using SYBR green in vitro", "assay_type": "functional", "values": [{"smiles": "O=C(NC1CCN(Cc2ccccc2)CC1)c1cccc(Nc2nc(-c3ccccc3)cs2)c1", "inhibition": "8.88%"}, {"smiles": "CC(CCON1C(N)=NC(N)=NC1(C)C)c1ccc(Cl)cc1", "note": "(stereo not given)", "inhibition": "29.5%"}, {"smiles": "Cc1cc(=NN=Cc2ccccn2)c2cc(C(F)(F)F)ccc2[nH]1", "inhibition": "-1.03%"}, {"smiles": "CCc1cccc(-n2c(=O)c3cccnc3n2CC(=O)NCc2ccccc2Cl)c1", "inhibition": "9.17%"}, {"smiles": "Cc1c(CNCCCNc2nc3cscc3[nH]2)sc(C(F)F)c1Br", "inhibition": "4.46%"}, {"smiles": "O=C(/C=C/c1ccc(Cl)c(Cl)c1)NCCCCCCN1CCCN(C(=O)Nc2ccc(Cl)c(Cl)c2)CC1", "inhibition": "2.49%"}, {"smiles": "CC(C)(C)c1cc(NC(=O)c2ccc(Cl)c([N+](=O)[O-])c2)cc(C(C)(C)C)c1", "inhibition": "6.88%"}, {"smiles": "COc1ccc(O)c(C(=O)c2cc(C(=O)NC3CCCCC3)c(=O)n(C3CCCCC3)c2)c1", "inhibition": "4.33%"}, {"smiles": "COc1ccc(C2c3ccccc3-c3nc(N)nc(N)c3C2C)cc1", "note": "(stereo not given)", "inhibition": "3.19%"}, {"smiles": "CC1CN(c2ccnc3ccc(Sc4ccc(Oc5ccccc5)cc4)cc23)CC(C)N1", "note": "(stereo not given)", "inhibition": "2.41%"}, {"smiles": "Cc1ccc2c(=O)n(C)c(=O)n(C)c2n1", "inhibition": "2.94%"}, {"smiles": "O=C1C(=Cc2cc(Cc3ccccc3)ccc2O)SC(=S)N1Cc1ccccc1", "inhibition": "7.14%"}, {"smiles": "COc1ccc(Nc2nc(NC3CCN(Cc4ccccc4)CC3)cc(-c3ccncc3)n2)cc1", "inhibition": "-0.17%"}, {"smiles": "Cc1nc2c(c(O)c1Cl)-c1ccc(Oc3cccc(C(F)(F)F)c3)cc1C2=O", "inhibition": "2.5% and 1.39%"}, {"smiles": "CN(C)CCOc1cc(O)c2c(c1)OC(C)(C)C=C2c1cccs1", "inhibition": "-1.11%"}, {"smiles": "COc1c(C2CCN(CCCCNC(=O)c3oc(-c4ccc(Cl)cc4)cc3CO)CC2)ccc2c1CCCC2", "inhibition": "1.81%"}, {"smiles": "O=C1COC2(CN1C1CCN(Cc3ccc(O)cc3Cl)C1)c1ccccc1-c1ccccc12", "note": "(stereo not given)", "inhibition": "2.74%"}, {"smiles": "CCc1cc(Cc2cnc(N)nc2N)cc(CC)c1OC", "inhibition": "0.46%"}, {"smiles": "N#Cc1cncc(-c2nc3c(N4CCC(N5CCCC5)CC4)cccc3n2CCNCc2ccccc2)c1", "inhibition": "0.8%"}, {"smiles": "Cc1cc(-c2ccc(CNCc3ccc(F)cc3)cc2)ccc1S(=O)(=O)NCCN1CCCC1", "inhibition": "41.4%"}, {"smiles": "CO/C(=C\\C=C\\c1cc2cc(Cl)c(Cl)cc2[nH]1)C(=O)NCCCN1CCN(c2cccc(OCC(=O)Nc3ccccc3)c2)CC1", "inhibition": "8.92%"}, {"smiles": "CN(CCCCCN1CCC(NC(=O)Nc2ccc(Oc3ccccc3)cc2)C1)C(=O)/C=C/c1ccc(Cl)c(Cl)c1", "note": "(stereo not given)", "inhibition": "6.7%"}, {"smiles": "CCn1ncc2c(N3CCCC3=O)cc(C(=O)N[C@@H](Cc3ccccc3)[C@H](O)CNC(C)(C)c3cccc(C(F)(F)F)c3)cc21", "inhibition": "0.84%"}, {"smiles": "CC(C)N1CCN(C(=O)c2ccc(CNCCCN3CCN(c4cccc(Cl)c4Cl)CC3)o2)CC1", "inhibition": "-1.41%"}, {"smiles": "O=C(C=Cc1ccc(Cl)c(Cl)c1)NCCCCCN1CCC(CCNC(=O)c2cccc3ccccc23)CC1", "inhibition": "2.98%"}, {"smiles": "COc1ccc(-n2ccnc2SCC(=O)Nc2cc(C)ccc2C)c(OC)c1", "inhibition": "0.63%"}, {"smiles": "CC1(C)NC(N)=NC(=N)N1OCCOc1ccc(Cc2ccccc2)cc1", "inhibition": "0.91%"}, {"smiles": "CC(C)(O)CC(C)(C)c1cc(Cl)ccc1O", "inhibition": "5.76%"}, {"smiles": "CCCCCNc1nc(Nc2ccccc2C)nc2ccccc12", "inhibition": "22.7%"}, {"smiles": "CC(=O)Nc1cccc(C(=O)Nc2cccc(-c3ccc(-c4nc5cccc(C)c5[nH]4)s3)c2)c1", "inhibition": "1.14%"}, {"smiles": "COc1ccc2ncc(F)c([C@H](O)CN3CCC(NCc4ccc5c(c4)OCCO5)CC3)c2c1", "inhibition": "2.23%"}, {"smiles": "CCCCCN1C(=O)C(c2ccccc2)(c2ccccc2)N=C1N", "inhibition": "2.96%"}, {"smiles": "CS(=O)(=O)NCCCNCc1cccc(-c2ccc(-c3nc4ccccc4[nH]3)s2)c1", "inhibition": "11.8%"}, {"smiles": "COc1ccc(NC(=O)[C@H](CC(C)C)Nc2cc(C)nc(NCC3CCCCC3)n2)cc1", "inhibition": "2.78%"}, {"smiles": "Cc1cc(C=C2SC(=Nc3ccccc3)N(C3CCCC3)C2=O)c(C)n1-c1ccc(Cl)cc1", "inhibition": "0.85%"}, {"smiles": "COc1cc2c(cc1CCNCCCCNCCc1cc3c(cc1OC)CCCC3)CCCC2", "inhibition": "98.4%"}, {"smiles": "O=C(Nc1ccc(Cn2nc(Cl)c(N3CCNCC3)cc2=O)cc1)Nc1ccc(-c2ccccc2)cc1", "inhibition": "9.91%"}, {"smiles": "O=C(/C=C/c1c[nH]c2ccccc12)NCCCCCN1CCC(c2c[nH]c3ccccc23)CC1", "inhibition": "1.49%"}, {"smiles": "Cc1cccc2nc(-c3ccc(-c4cccc(CNCC5CCCO5)c4)s3)[nH]c12", "note": "(stereo not given)", "inhibition": "11.4%"}, {"smiles": "COc1cc2nc(N(C)C)nc(Nc3ccc(OCc4ccccc4)cc3)c2cc1OC", "inhibition": "1.34%"}]}]}
